# Laboratory results taken from PubChem BioAssay (NCATS).
# Where “and” joins values, the source holds several entries; their conditions need not be identical. Identical values can stand only once. Records with an inconclusive call do not appear. A call without a number means that no potency is given here. Calls of active or inactive are those of the source. The call rests on the fitted dose curve; in most records, active means well fitted curve in the direction sought with a large enough effect; inconclusive means small, poorly fitted or top-dose-only effect, or another doubt; inactive means no such curve, though single readings can be large; an effect the other way counts as inactive or inconclusive.
# Tests used:
# [1] = biological target: Lysine-specific demethylase 5B (Homo sapiens) (UniProt Q9UGL1); assay: Optimization screen for KDM5B Histone Demethylases FDH coupled qHTS against the LOPAC library (AID 1347166); settings: KDM5B demethylation, FDH-coupled NADH fluorescence (FDH is formaldehyde dehydrogenase); series mostly up to 57.5 µM
# Summary of the method: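 KDM5BDeltaAP (200nM final) preincubated 10 min with compound, then 12.5uM H3K4Me3, 25uM a-ketoglutarate, ascorbate, Fe(II), NAD+ and FDH added; 50mM HEPES pH 7.5, 0.01% Tween-20. NADH fluorescence (340/450 nm) change over 30 min, room temperature.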
# [2] = test system: Zika virus NS2B-NS3 protease (linked); assay: 384 well plate NINDS AMC confirmatory qHTS for Zika virus inhibitors (AID 1347163); settings: Recombinant NS2B-NS3 protease, Ac-VKTGKR-AMC fluorescence; further: potency means the concentration at half of the fitted maximal effect; nearly all actives have a fitted effect of over 50% in size
# Summary of the method: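 Linked protease 5/30/60 nM final; cpds up to 1 mM final, ~15 min preinc. Substrate Ac-VKTGKR-AMC 30 microM final. RT, dark, 25 min; FI ex 355/em 460; normalized to no-enzyme/no-inhibitor ctrls.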
# [3] = test system: Zika virus NS2B-NS3 protease (linked construct); assay: 384 well plate NINDS Rhodamine confirmatory qHTS for Zika virus inhibitors (AID 1347164); settings: rhodamine-110 peptide substrate fluorescence; series mostly up to 100 µM;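 further: fluorescence from protease cleavage of Ac-LKRR-rhodamine 110 substrate; nearly all actives have a fitted effect of over 65% in size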; further: potency means the concentration at half of the fitted maximal effect
# Summary of the method: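 Linked NS2B-NS3 protease (final 5, 30 or 60 nM) preincubated ~15 minutes with compounds, then 10 microM Ac-LKRR-Rhodamine 110 added. Fluorescence (485/538 nm) read after 25 minutes at room temperature, normalized to no-enzyme and no-inhibitor controls.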
# [4] = Vero cells viability qHTS for Zika virus inhibitors (AID 1347167); settings: cytotoxicity counter-screen (Zika); series mostly up to 45.9 µM
# Summary of the method: (§1)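 Counter-screen for cytotoxicity of hits from NS2B-NS3 protease qHTS. Overnight-attached cells (2.5 x 10^5 cells/mL, DMEM/4% FBS) were dosed in titration, incubated 24 to 48 hours, then assayed by CellTiter Glo.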
# [5] = HepG2 cells viability qHTS for Zika virus inhibitors (AID 1347168); settings: Zika counter-screen; series mostly up to 45.9 µM
# Summary of the method: as §1
# [6] = Tertiary RLuc qRT-PCR qHTS assay for Zika virus inhibitors (AID 1347169); settings: infected Vero cells, reporter luminescence, 48-72 h; series mostly up to 45.9 µM; further: nearly all actives have a fitted effect of over 55% in size; further: potency means the concentration at half of the fitted maximal effect
# Summary of the method: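 Vero cells (1,000/well) infected with recombinant ZIKV-RLuc (Cambodian) at MOI 1-2 after compound addition, 48-72 hrs at 37 degrees C. Live-cell Renilla luciferase substrate added; luminescence read after 1-1.5 hrs.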
# [7] = OV-KATE Cancer Cell Toxicity qHTS against the NCATS CANVASS Library (AID 1347345); settings: OV-KATE cells viability, CellTiter-Glo luminescence, 72 h; series mostly up to 38.3 µM
# Summary of the method: (§2)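 Bortezomib titration and single-dose wells served as plate controls. Test compounds, 11 points, acted on 1000 cells/well for 72 h at 37 degrees C; CellTiter-Glo luminescence quantified remaining viable cells.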
# [8] = HPAF-II Cancer Cell Toxicity qHTS against the NCATS CANVASS Library (AID 1347346); settings: HPAF-II viability, CellTiter-Glo ATP luminescence, 72 h; series mostly up to 38.3 µM; further: nearly all actives have a fitted effect of over 55% in size
# Summary of the method: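 HPAF-II cells were seeded at 1000 cells/well, allowed to settle for 4 h at 37 degrees C, then exposed to compounds in an 11-point series for 72 h. Viability was read by CellTiter-Glo luminescence.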
# [9] = UWB1.289 Cancer Cell Toxicity qHTS against the NCATS CANVASS Library (AID 1347347); settings: UWB1.289 viability, CellTiter-Glo luminescence, 72 h; series mostly up to 38.3 µM; further: nearly all actives have a fitted effect of over 60% in size
# Summary of the method: as §2
# [10] = OV-SAHO Cancer Cell Toxicity qHTS against the NCATS CANVASS Library (AID 1347348); settings: OV-SAHO viability, CellTiter-Glo luminescence, 72 h; series mostly up to 38.3 µM; further: nearly all actives have a fitted effect of over 55% in size
# Summary of the method: as §2
# [11] = Panc-1005 Cancer Cell Toxicity qHTS against the NCATS CANVASS Library (AID 1347349); settings: Panc-1005 viability, CellTiter-Glo luminescence, 72 h; series mostly up to 38.3 µM; further: nearly all actives have a fitted effect of over 60% in size
# Summary of the method: as §2
# [12] = SW1088 Cancer Cell Toxicity qHTS against the NCATS CANVASS Library (AID 1347350); settings: SW1088 viability, CellTiter-Glo luminescence, 72 h; series mostly up to 38.3 µM; further: nearly all actives have a fitted effect of over 75% in size
# Summary of the method: as §2
# [13] = U-118MG Cancer Cell Toxicity qHTS against the NCATS CANVASS Library (AID 1347351); settings: U-118MG viability, CellTiter-Glo luminescence, 72 h; at 38.3 µM (top of the series)
# Summary of the method: as §2
# [14] = COV-362 Cancer Cell Toxicity qHTS against the NCATS CANVASS Library (AID 1347352); settings: COV-362 viability, CellTiter-Glo luminescence, 72 h; series mostly up to 38.3 µM
# Summary of the method: (§3)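 Cells were seeded at 1000 per well and allowed to settle 4 hours at 37 degrees C before pin transfer of compounds as an 11-point series. Viability was read by CellTiter-Glo luminescence after 72 hours' exposure.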
# [15] = A2780 Cisplatin Sensitive Ovarian Cancer Cell Toxicity qHTS against the NCATS CANVASS Library (AID 1347353); settings: A2780 ovarian cancer viability, ATPLite luminescence, 72 h; at 46.1 µM (top of the series); further: nearly all actives have a fitted effect of over 60% in size
# Summary of the method: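 A2780 cisplatin-sensitive cells (750 per well) were seeded, left 4 h at 37 °C, then pin-dosed in an 11-point series. After 72 h at 37 °C/5% CO2, viability was measured as ATPLite luminescence.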
# [16] = UWB1.289-WTBRCA1 Cancer Cell Toxicity qHTS against the NCATS CANVASS Library (AID 1347354); settings: UWB1.289-WTBRCA1 viability, CellTiter-Glo luminescence, 72 h; at 38.3 µM (top of the series)
# Summary of the method: as §3
# [17] = HEK-293 Cancer Cell Toxicity qHTS against the NCATS CANVASS Library (AID 1347355); settings: HEK-293 viability, CellTiter-Glo luminescence, 72 h; at 46.1 µM (top of the series); further: nearly all actives have a fitted effect of over 65% in size
# Summary of the method: as §3
# [18] = HPAF-II 24hr Apoptosis Induction qHTS against the NCATS CANVASS Library (AID 1347356); settings: HPAF-II caspase-3/7 Caspase-Glo luminescence; series mostly up to 46.1 µM
# Summary of the method: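 HPAF-II cells (500/well) in DMEM + 10% FBS were treated with an 11-point compound series for 24 hours at 37 degrees C. Caspase-3/7 activity was then read by Caspase-Glo DEVD luminescence after 15 min.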
# [19] = HEK293 18hr Apoptosis Induction qHTS against the NCATS CANVASS Library (AID 1347357); settings: HEK293 caspase-3/7 Caspase-Glo luminescence; series mostly up to 46.1 µM
# Summary of the method: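 HEK293 cells (500/well, DMEM + 10% FBS) treated with an 11-point series for 18 h at 37 degrees C. Caspase-3/7 activity read by Caspase-Glo luminescence after 15 min at room temperature.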
# [20] = HPAF-II 12hr Apoptosis Induction qHTS against the NCATS CANVASS Library (AID 1347358); settings: HPAF-II caspase-3/7 Caspase-Glo luminescence; series mostly up to 46.1 µM
# Summary of the method: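 HPAF-II cells (500/well, DMEM + 10% FBS) were exposed to compounds for 12 hours at 37 degrees C. Caspase-3/7 activity was then read by Caspase-Glo 3/7 luminescence after 15 min at room temperature.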
# Sequence of Lysine-specific demethylase 5B (Homo sapiens) (Q9UGL1 whole entry, looked up): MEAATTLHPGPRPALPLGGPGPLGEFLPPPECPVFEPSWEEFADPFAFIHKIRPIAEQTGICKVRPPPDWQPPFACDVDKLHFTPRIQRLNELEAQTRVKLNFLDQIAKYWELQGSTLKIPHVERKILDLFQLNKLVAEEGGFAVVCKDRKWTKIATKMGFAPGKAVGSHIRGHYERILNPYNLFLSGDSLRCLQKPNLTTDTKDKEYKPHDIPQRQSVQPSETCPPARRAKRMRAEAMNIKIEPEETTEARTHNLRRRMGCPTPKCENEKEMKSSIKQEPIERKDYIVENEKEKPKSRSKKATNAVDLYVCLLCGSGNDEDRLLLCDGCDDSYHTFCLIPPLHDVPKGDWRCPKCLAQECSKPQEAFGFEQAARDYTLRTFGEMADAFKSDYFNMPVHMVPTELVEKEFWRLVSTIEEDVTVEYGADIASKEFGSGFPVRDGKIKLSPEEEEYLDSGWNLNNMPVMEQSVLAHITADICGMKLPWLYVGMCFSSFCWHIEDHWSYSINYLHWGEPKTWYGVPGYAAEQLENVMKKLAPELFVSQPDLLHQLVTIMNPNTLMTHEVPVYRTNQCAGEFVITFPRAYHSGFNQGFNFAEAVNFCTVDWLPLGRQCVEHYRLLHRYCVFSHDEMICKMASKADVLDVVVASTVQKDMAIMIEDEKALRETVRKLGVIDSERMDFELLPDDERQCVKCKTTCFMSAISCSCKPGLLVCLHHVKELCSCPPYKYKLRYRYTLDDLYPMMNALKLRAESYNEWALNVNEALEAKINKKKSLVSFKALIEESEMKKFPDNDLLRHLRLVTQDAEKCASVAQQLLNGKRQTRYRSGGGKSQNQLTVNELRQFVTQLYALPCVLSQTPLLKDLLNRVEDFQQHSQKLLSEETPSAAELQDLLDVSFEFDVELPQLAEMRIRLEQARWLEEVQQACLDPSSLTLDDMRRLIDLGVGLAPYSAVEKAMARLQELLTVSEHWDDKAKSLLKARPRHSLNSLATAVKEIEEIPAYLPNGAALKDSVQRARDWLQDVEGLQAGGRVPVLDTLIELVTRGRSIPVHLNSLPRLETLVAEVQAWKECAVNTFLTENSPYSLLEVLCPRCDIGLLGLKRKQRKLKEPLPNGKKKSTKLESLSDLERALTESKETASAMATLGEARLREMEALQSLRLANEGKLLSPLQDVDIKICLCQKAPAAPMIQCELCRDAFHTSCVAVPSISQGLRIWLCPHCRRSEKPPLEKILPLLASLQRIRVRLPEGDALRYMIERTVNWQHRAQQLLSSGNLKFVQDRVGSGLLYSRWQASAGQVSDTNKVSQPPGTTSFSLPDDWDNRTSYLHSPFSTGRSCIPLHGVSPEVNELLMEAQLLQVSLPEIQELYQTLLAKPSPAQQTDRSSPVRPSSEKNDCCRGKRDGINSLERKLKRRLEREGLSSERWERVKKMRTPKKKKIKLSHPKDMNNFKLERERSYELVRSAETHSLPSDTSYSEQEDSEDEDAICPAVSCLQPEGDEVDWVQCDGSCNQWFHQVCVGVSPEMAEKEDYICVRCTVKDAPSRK
compound,measurement,setting,value
NCC(CC(=O)O)c1ccc(Cl)cc1 (stereo unspecified),outcome,[1],inactive
Cc1cc(SCc2sc(-c3ccc(C(F)(F)F)c(F)c3)nc2C)ccc1OCC(=O)O,Potency,[2],39.8 µM (active)
same,Potency,[3],35.5 µM (active)
same,outcome,[4],inactive
same,outcome,[5],inactive
same,Potency,[6],23.4 µM (active)
CCC1(C2=NCCN2)Cc2ccccc2O1 (stereo unspecified),outcome,[1],inactive
CC(=O)[C@H]1CC[C@H]2[C@@H]3CC[C@H]4C[C@](C)(O)CC[C@]4(C)[C@H]3CC[C@]12C,outcome,[1],inactive
COC[C@H]1OC(=O)c2coc3c2[C@@]1(C)C1=C(C3=O)C2CCC(=O)[C@@]2(C)C[C@H]1OC(C)=O (stereo partly specified),outcome,[1],inactive
CC(C)=CCOc1c2occc2cc2ccc(=O)oc12,outcome,[1],inactive
CCCN1CCC[C@@H]2Cc3nc(N)ncc3C[C@H]21,outcome,[1],inactive
CC(CCc1ccccc1)NC(C)C(O)c1ccc(O)cc1 (stereo unspecified),outcome,[1],inactive
c1ccc2c(c1)OCC(C1=NCCN1)O2 (stereo unspecified),outcome,[1],inactive
N[C@@H](Cc1ccc(Oc2cc(I)c(O)c(I)c2)c(I)c1)C(=O)O,Potency,[2],50.1 µM (active)
same,Potency,[3],inactive
same,outcome,[4],inactive
same,outcome,[5],inactive
same,Potency,[6],inactive
CN(C)[C@@H]1C(=O)C(C(N)=O)=C(O)[C@@]2(O)C(=O)C3=C(O)c4c(O)cccc4[C@@](C)(O)[C@H]3C[C@@H]12,Potency,[2],224 µM (active)
same,Potency,[3],inactive
c1ccc(C2CC2)c(OCC2=NCCN2)c1,outcome,[1],inactive
NCC1(CC(=O)O)CCCCC1,outcome,[1],inactive
O=c1oc2ccccc2c(O)c1C(CC(O)c1ccc(-c2ccc(Br)cc2)cc1)c1ccccc1 (stereo unspecified),Potency,[2],31.6 µM (active)
same,Potency,[3],6.31 µM (active)
CC(=O)[C@H]1CC[C@H]2[C@@H]3CC[C@H]4C[C@H](O)CC[C@]4(C)[C@H]3C(=O)C[C@]12C,outcome,[1],inactive
CC(O)(CS(=O)(=O)c1ccc(F)cc1)C(=O)Nc1ccc(C#N)c(C(F)(F)F)c1 (stereo unspecified),outcome,[1],inactive
Fc1ccc(C(OCCN2CCN(CCCc3ccccc3)CC2)c2ccc(F)cc2)cc1,outcome,[1],inactive
Cc1cccc(C)c1NC(=O)CN1CCCC1=O,outcome,[1],inactive
O=c1[nH]c2ccccc2n1C1CCN(CCCC(c2ccc(F)cc2)c2ccc(F)cc2)CC1,outcome,[1],inactive
NN=C(N)N,outcome,[1],inactive
Cc1ncc(CNC(=O)N(CCCl)N=O)c(N)n1,outcome,[1],inactive
COc1ccccc1N1CCNCC1,outcome,[1],inactive
Nc1ccncc1,outcome,[1],inactive
C[C@H]1O[C@@H](O[C@H]2[C@@H](O)C[C@H](O[C@H]3[C@@H](O)C[C@H](O[C@H]4CC[C@@]5(C)[C@H](CC[C@@H]6[C@@H]5CC[C@]5(C)[C@@H](C7=CC(=O)OC7)CC[C@]65O)C4)O[C@@H]3C)O[C@@H]2C)C[C@H](O)[C@@H]1O,outcome,[4],inactive
same,Potency,[6],0.107 µM (active)
Cc1cccc(C)c1NC1=NCCCS1,outcome,[1],inactive
C=C(C)[C@H]1Cc2c(ccc3c2O[C@@H]2COc4cc(OC)c(OC)cc4[C@@H]2C3=O)O1,outcome,[1],inactive
CNCC(O)c1ccc(O)cc1 (stereo unspecified),outcome,[1],inactive
CCCN1CCC[C@@H]2Cc3[nH]ncc3C[C@H]21,outcome,[1],inactive
O=c1[nH]c2ccccc2n1CCCN1CCC(n2c(=O)[nH]c3cc(Cl)ccc32)CC1,outcome,[1],inactive
C[C@]12CCC(=O)C(O)=C1CC[C@@H]1[C@@H]2CC[C@]2(C)C(=O)CC[C@@H]12,outcome,[1],inactive
O=C1NCN(c2ccccc2)C12CCN(CC1COc3ccccc3O1)CC2 (stereo unspecified),outcome,[1],inactive
COc1ccc(C(CN(C)C)C2(O)CCCCC2)cc1 (stereo unspecified),outcome,[1],inactive
CN1C[C@H](CNC(=O)OCc2ccccc2)C[C@@H]2c3cccc4c3c(cn4C)C[C@H]21,outcome,[4],inactive
same,outcome,[5],inactive
same,Potency,[6],inactive
CCN(C(C)=O)c1cccc(-c2ccnc3c(C#N)cnn23)c1,outcome,[4],inactive
same,outcome,[5],inactive
same,Potency,[6],inactive
C[C@@H]1O[C@@H](O[C@H]2C[C@@H](O)[C@]3(CO)[C@H]4[C@H](O)C[C@]5(C)[C@@H](C6=CC(=O)OC6)CC[C@]5(O)[C@@H]4CC[C@]3(O)C2)[C@H](O)[C@H](O)[C@H]1O,outcome,[1],inactive
same,outcome,[4],inactive
same,outcome,[5],inactive
same,Potency,[6],117 nM (active) and 58.7 nM (active)
O=C(O)C(=O)c1cn(Cc2ccccc2)c2ccc(-c3ccc(OC(F)(F)F)cc3)cc12,Potency,[2],11.2 µM (active)
same,Potency,[3],12.6 µM (active) and 3.16 µM (active)
same,outcome,[4],inactive
same,outcome,[5],inactive
NCC(O)c1ccc(O)cc1 (stereo unspecified),outcome,[1],inactive
same,outcome,[7],inactive
same,outcome,[8],inactive
same,outcome,[9],inactive
same,outcome,[10],inactive
same,outcome,[11],inactive
same,outcome,[12],inactive
same,outcome,[13],inactive
same,outcome,[14],inactive
same,outcome,[15],inactive
same,outcome,[16],inactive
same,outcome,[17],inactive
same,outcome,[18],inactive
same,outcome,[19],inactive
same,outcome,[20],inactive
CCCC(C)(COC(N)=O)COC(=O)NC(C)C (stereo unspecified),outcome,[1],inactive
Cc1ccc(-c2nc3ccc(C)cn3c2CC(=O)N(C)C)cc1,outcome,[4],inactive
same,outcome,[5],inactive
same,Potency,[6],inactive
